Results taken from PubChem BioAssay (NCATS).
Results filed as inconclusive are left out. The source made the active and inactive calls. Calls follow the shape of the dose curve; as a rule, active = well fitted inhibition curve with a large enough effect; inconclusive = small, poorly fitted or top-dose-only effect; inactive = flat fitted curve, though single readings scatter.

What follows are molecules tested against Calcium and integrin-binding protein 1 (Homo sapiens) (UniProt Q99828) (assay: Primary qHTS for Identification of Calcium Integrin Binding Protein 1 (CIB1) Competitor (AID 1508620;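 also: GST tagged CIB1 binding a fluorescein labelled alphaIIb integrin peptide tracer; top concentration of the series differs between compounds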)). Details: CIB1-GST / FITC-alphaIIb peptide fluorescence polarization; series mostly up to 114 µM; activity change, negative = inhibition: at the top concentration.
Sequence of Calcium and integrin-binding protein 1 (Homo sapiens) (Q99828 whole entry, looked up): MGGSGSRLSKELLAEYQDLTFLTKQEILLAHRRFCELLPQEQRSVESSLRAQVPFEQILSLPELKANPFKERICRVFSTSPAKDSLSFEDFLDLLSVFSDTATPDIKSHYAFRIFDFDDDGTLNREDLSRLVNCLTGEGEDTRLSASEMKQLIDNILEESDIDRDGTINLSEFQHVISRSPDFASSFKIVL
Outline: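 Fluorescence polarization competition: CIB1-GST (1 uM final) preincubated with compound 15 min at room temperature, then FITC-labeled alphaIIb peptide (100 nM final) added for another 15 min. Polarization read at Ex 480/Em 540.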
% is scaled to controls: 0 for no effect and ±100 for the full control effect.

| SMILES | activity change, negative = inhibition |
| --- | --- |
| CC(C)(C)c1cccc(-n2cnc3cc(C(=O)N4CCCCC4)ccc32)c1 | 0.3% (inactive) |
| Cc1ccc(OCCn2c(CCNC(=O)c3ccc(C(F)(F)F)cc3)nc3ccccc32)cc1 | -1.97% (inactive) |
| Cc1cc(NCc2ccc(NC(=O)Cc3ccc(Cl)c(Cl)c3)cc2)no1 | 7.28% (inactive) |
| CCOC(=O)c1nn(-c2ccccc2)c(=O)c2c(N)scc12 | -15.2% (inactive) |
| COc1cccc(C2N=C(Nc3nc4ccccc4o3)NC3=C2C(=O)CCC3)c1 (stereo not drawn) | -13.4% (inactive) |
| O=C1c2ccccc2C(=O)N1Cc1ccccc1 | -1.94% (inactive) |
| Cc1cc(N(C)S(=O)(=O)c2ccc(NC(=O)Cc3ccc(Cl)c(Cl)c3)cc2)no1 | -4.12% (inactive) |
| COc1ccccc1-c1ncc(C)c(NCc2ccc(-c3cccnc3)cc2)n1 | -1.16% (inactive) |
| COc1cccc(-c2nc(SC)nc3sc(C(=O)NC(C)(C)C)c(N)c23)c1 | -3.91% (inactive) |
| O=C(Nc1cc(C(F)(F)F)ccc1Cl)[C@H](O)CCc1ccccc1 | 1.48% (inactive) |
| COc1ccc(CNc2ccc(-c3nc4ccccc4[nH]3)cc2)cc1OC | -9.71% (inactive) |
| COc1ccc(-c2nnc3n2N=C(c2cc(OC)ccc2OC)CS3)c(OC)c1 | -1.15% (inactive) |
| COc1cc(O)c(C(CC(=O)N2CCCC2)c2ccc3c(c2)OCO3)c(OC)c1 (stereo not drawn) | 1.24% [at 228 µM] (inactive) |
| Cc1occc1-c1ccc2ncnc(NCc3ncc[nH]3)c2c1 | -2.18% (inactive) |
| Cn1cc(P(=O)(c2ccccc2)c2ccccc2)c2ccccc21 | -1.3% (inactive) |
| Cc1cc2c(s1)c1cnn(Cc3c(F)cc(F)cc3F)c(=O)c1n2C | 2.74% (inactive) |
| Cc1cc2c(s1)c1cnn(Cc3c(F)ccc(Cl)c3F)c(=O)c1n2C | -0.826% (inactive) |
| N#Cc1c(-c2ccco2)no[n+]1[O-] | -3.75% (inactive) |
